Results filed as inconclusive are left out. Active and inactive are the calls of the source. Unless noted, how the calls were made is not given here.
Tests used:
[1] = qHTS Assay for Identifying Gametocytocidal Compounds (AID 743244; active means well fitted curve in the direction sought with a large enough effect; an effect the other way counts as inactive or inconclusive; further: potency means the concentration at half of the fitted maximal effect;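 on max response: on the % scale 0 is the no-effect control and ±100 the full control effect; actives lower the fluorescent signal which means gametocytes are killed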); conditions: P. falciparum 3D7 stage III-V gametocytes, alamarBlue, 72 h; max response: stronger effect = lower value
Procedure, shortened: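 Viability read-out was resazurin reduction (alamarBlue, 24 h) measured at Ex 525/Em 598 nm. Beforehand, late-stage (III-V) 3D7 P. falciparum gametocytes at 20,000 cells/well were incubated with compound 72 h at 37C under 5% CO2.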

[2] = qHTS profiling for inhibitors of Plasmodium falciparum (3D7) proliferation (AID 743322);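 further: infected erythrocytes exposed to compound for 72 h before lysis; 100% = DMSO vehicle wells and 0% = 0.29 µM artemisinin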; conditions: P. falciparum 3D7 proliferation; at 28.7 µM (top of the series) unless noted
Procedure, shortened: (§1)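 Parasite DNA was quantified by SYBR Green I fluorescence (ex 485, em 535 nm) after overnight lysis in saponin/Triton buffer at room temperature. Cultures at 0.3% parasitemia and 2.5% hematocrit were first exposed to compound for 72 h at 37 C; signals were normalised to artemisinin (0.29 uM) and vehicle wells.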

[3] = qHTS profiling for inhibitors of Plasmodium falciparum (DD2) proliferation (AID 743323); conditions: lower = more inhibition; at 28.7 µM (top of the series) unless noted
Procedure, shortened: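 P. falciparum Dd2-infected erythrocytes (0.3% parasitemia, 2.5% hematocrit) exposed 72 h at 37 C, 5% CO2. Lysis with SYBR Green, overnight at room temperature, fluorescence 485/535 nm; normalized to 0.29 uM artemisinin and DMSO.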

[4] = qHTS profiling for inhibitors of Plasmodium falciparum (HB3) proliferation (AID 743324; active means well fitted curve in the direction sought with a large enough effect; an effect the other way counts as inactive or inconclusive;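 further: 100% = DMSO vehicle wells and 0% = artemisinin-treated control wells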); conditions: Plasmodium falciparum HB3 blood-stage proliferation; at 28.7 µM (top of the series) unless noted
Procedure, shortened: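 SYBR Green fluorescence (485 ex/535 em) of lysed cultures, incubated overnight at room temperature in the dark, quantifies parasite DNA. Infected erythrocytes at 0.3% parasitemia and 2.5% hematocrit were exposed 72 h; values normalized to DMSO and 0.29 uM artemisinin controls.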

[5] = qHTS profiling of the MIPE4 collection as inhibitors of Plasmodium falciparum (3D7) proliferation (AID 743344);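 further: scaled between DMSO vehicle wells and 0.29 µM artemisinin as full inhibition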; conditions: P. falciparum 3D7 in erythrocytes, SYBR Green DNA fluorescence, 72 h; at 28.5 µM (top of the series) unless noted
Procedure, shortened: as §1

[6] = qHTS profiling of the MIPE4 collection as inhibitors of Plasmodium falciparum (DD2) proliferation (AID 743345); conditions: P. falciparum Dd2 in erythrocytes, SYBR Green DNA, 72 h; at 28.5 µM (top of the series) unless noted
Procedure, shortened: as §1

[7] = qHTS profiling of the MIPE4 collection as inhibitors of Plasmodium falciparum (DD2) proliferation (Rep 2) (AID 743346); conditions: P. falciparum Dd2 in erythrocytes, SYBR Green DNA, 72 h; at 28.5 µM (top of the series) unless noted
Procedure, shortened: as §1

[8] = qHTS profiling of the MIPE4 collection as inhibitors of Plasmodium falciparum (HB3) proliferation (AID 743347);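 further: plate controls were DMSO vehicle wells for no effect and artemisinin wells for full effect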; conditions: P. falciparum HB3 in erythrocytes, SYBR Green DNA, 72 h; at 28.5 µM (top of the series) unless noted
Procedure, shortened: as §1

[9] = High-throughput drug toxicity screening in the BPDCN cell line Gen2.2 (AID 1224824); conditions: Gen2.2 BPDCN cells; at 45.8 µM (top of the series) unless noted;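 further: cells exposed to compounds for 48 h before reading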
Procedure, shortened: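 Gen2.2, 500 cells/well, phenol red-free RPMI/10% FBS/Pen-Strep; 48 h cpd, 37 °C/5% CO2; CTG lum, 15 min RT. Norm: DMSO = 100%, bortezomib 9.2 uM final = 0%.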

[10] = High-throughput drug toxicity screening in the BPDCN cell line Cal-1 (AID 1224825); conditions: Cal-1 BPDCN cell viability, qHTS; at 45.8 µM (top of the series) unless noted;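 further: cells exposed to compounds for 48 h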
Procedure, shortened: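 Percent activity derived from CellTiter-Glo luminescence, scaling DMSO to 100% and 9.2 uM final bortezomib to 0%. BPDCN Cal-1 cells (500/well, RPMI plus 10% FBS) incubated with compounds 48 hours at 37C before reading.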

[11] = qHTS assay for measurement of the activity of small molecule inhibitors on Zika virus induced Caspase-3 activity in human iPSC derived neural progenitor cells (hNPCs) (AID 1224857; active means well fitted curve in the direction sought with a large enough effect; an effect the other way counts as inactive or inconclusive; further: % of control where 0% means no effect; nearly all actives have a fitted effect of over 65% in size)
Procedure, shortened: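 Percent inhibition of virus-induced caspase-3/7 luminescence (Caspase-Glo), scaled between uninfected cells and Zika-infected cells. hNPCs received compound 1 hr before ZIKV at 2 FFU/cell, with 6 hours infection at 37 C.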

[12] = target: T1, Hexokinase-4 (Homo sapiens) + Glucokinase regulatory protein (Homo sapiens) (UniProt P35557+Q14397); test: qHTS assay for inhibitors of recombinant human GCK-GKRP interaction: Diaphorase-coupled assay (AID 743205; active means well fitted curve in the direction sought with a large enough effect; an effect the other way counts as inactive or inconclusive)
Procedure, shortened: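 Inhibitors of the GCK–GKRP complex relieve GKRP suppression of GCK, detected through a G6PDH–diaphorase cascade reducing resazurin. Human GST-GCK and FLAG-GKRP are used at 10 nM with 5 mM glucose and 0.4 mM ATP.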

[13] = target: T1, Hexokinase-4 (Homo sapiens) + Glucokinase regulatory protein (Homo sapiens); test: qHTS assay for inhibitors of recombinant human GCK-GKRP interaction: ADP-Glo assay (AID 743206; active means well fitted curve in the direction sought with a large enough effect; an effect the other way counts as inactive or inconclusive;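 further: plate controls were DMSO plus enzyme for no effect and no enzyme for full effect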)
Procedure, shortened: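 Pin-transferred compounds meet a 15 nM GST-GCK/15 nM FLAG-GKRP/2 uM S6P mix (dispense concentrations). ATP is then added to 0.4 mM final with 5 mM glucose, and the reaction runs 60 min at room temperature. ADP is quantified luminescently.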

[14] = target: T1, Hexokinase-4 (Homo sapiens) + Glucokinase regulatory protein (Homo sapiens); test: qHTS assay for inhibitors of recombinant human GCK-GKRP interaction: HTRF assay (AID 743207; active means well fitted curve in the direction sought with a large enough effect; an effect the other way counts as inactive or inconclusive;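 further: 0% = DMSO with GCK present and -100% = DMSO wells lacking GCK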)
Procedure, shortened: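 Steps: dispense GCK–GKRP complex (5 nM each, GST- and FLAG-tagged) with 2 uM S6P; pin in compounds; add XL665/Eu-cryptate-labelled antibodies; incubate 60 min at room temperature; read time-resolved FRET at 665 and 615 nm.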

T1 sequence (P35557 whole entry, looked up): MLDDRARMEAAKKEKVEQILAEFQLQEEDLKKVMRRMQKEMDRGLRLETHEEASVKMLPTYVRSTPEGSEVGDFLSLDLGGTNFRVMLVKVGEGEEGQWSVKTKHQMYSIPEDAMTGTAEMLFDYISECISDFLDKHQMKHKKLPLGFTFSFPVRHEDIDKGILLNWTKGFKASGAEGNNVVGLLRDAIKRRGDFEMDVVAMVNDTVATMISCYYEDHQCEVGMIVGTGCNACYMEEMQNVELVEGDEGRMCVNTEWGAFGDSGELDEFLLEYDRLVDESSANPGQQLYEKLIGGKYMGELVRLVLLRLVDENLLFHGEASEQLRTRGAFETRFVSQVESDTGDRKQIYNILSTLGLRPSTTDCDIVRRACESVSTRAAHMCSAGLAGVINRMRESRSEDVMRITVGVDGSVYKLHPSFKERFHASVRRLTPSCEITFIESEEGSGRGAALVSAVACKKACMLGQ
T1 sequence (Q14397 whole entry, looked up): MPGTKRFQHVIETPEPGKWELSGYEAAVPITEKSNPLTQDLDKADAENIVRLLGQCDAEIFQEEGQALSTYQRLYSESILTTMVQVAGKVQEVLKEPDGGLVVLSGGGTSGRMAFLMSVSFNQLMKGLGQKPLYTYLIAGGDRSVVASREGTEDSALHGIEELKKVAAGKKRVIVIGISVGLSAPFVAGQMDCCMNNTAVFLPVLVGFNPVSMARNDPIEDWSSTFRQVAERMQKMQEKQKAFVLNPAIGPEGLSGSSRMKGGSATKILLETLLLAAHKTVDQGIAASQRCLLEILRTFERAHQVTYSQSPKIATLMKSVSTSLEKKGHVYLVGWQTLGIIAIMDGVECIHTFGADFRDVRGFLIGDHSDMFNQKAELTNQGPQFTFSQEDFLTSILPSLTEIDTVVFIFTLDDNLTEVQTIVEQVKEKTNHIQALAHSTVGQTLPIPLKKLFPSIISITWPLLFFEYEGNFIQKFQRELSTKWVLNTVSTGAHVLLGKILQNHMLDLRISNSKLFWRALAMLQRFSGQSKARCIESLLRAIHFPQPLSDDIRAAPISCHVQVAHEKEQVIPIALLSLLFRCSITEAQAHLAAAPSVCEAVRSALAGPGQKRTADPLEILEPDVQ

Structure (SMILES)	max response [1]	remaining parasite growth % (stronger effect = lower value) [2]	activity, percent of control [3]	remaining proliferation (% of control), lower = more inhibition [4]	parasite growth, % of DMSO control [5]	parasite growth remaining, % of DMSO control (lower = more inhibition) [6]	parasite growth, % of control (lower = inhibition) [7]	growth, % of control [8]	cell viability, % of control (lower = more cytotoxic) [9]	viability (% of control) [10]	Potency [11]	outcome [12]	outcome [13]	outcome [14]	Potency [1]
OCCn1cc(-c2ccc3c(c2)CCC3=NO)c(-c2ccncc2)n1	8.08% (inactive)	89.8%	97.1%	73.4%	67.4%	83.9%	74.7%	89.4%	4.73%	76.4%	inactive				
OC[C@H]1O[C@@H](Oc2ccc(O)cc2)[C@H](O)[C@@H](O)[C@H]1O					82.1%	94.8%	127%	93.4%	146%	83.5%	inactive				
CO[C@H]1/C=C\O[C@@]2(C)Oc3c(C)c(O)c4c(O)c(c(C=NN5CCN(C6CCCC6)CC5)c(O)c4c3C2=O)NC(=O)C(C)=CC=C[C@H](C)[C@H](O)[C@@H](C)[C@@H](O)[C@@H](C)[C@H](OC(C)=O)[C@H]1C					4.38%	6.13%	8.54%	2.45%	1.16%	0.727%	inactive				
C[C@H]1COC2=C1C(=O)C(=O)c1c2ccc2c1CCCC2(C)C					5.99%	12.1%	15.5%	9.95%	23.4%	56.6%	inactive				
NC(=O)c1nnn(Cc2cc(Cl)c(C(=O)c3ccc(Cl)cc3)c(Cl)c2)c1N					23.3%		37%	6.97%	390%	45.1%	inactive				
O=C(CO)N1CCC(c2[nH]nc(-c3ccc(Cl)cc3)c2-c2ccncn2)CC1					25.8%	82.9%	53.8%	30.6%	421%	97.4%	inactive				
c1ccc(CNc2nc(N3CCOc4ccccc43)nc3c2CCCC3)cc1					10.7%	70.4%	21.3%	8.4%	233%	95.6%	inactive				
C=CCc1cccc(C=NNC(=O)CN2CCN(Cc3ccccc3)CC2)c1O					38.6%	23.3%	19.3%	97.7%	67.9%	11.1%	inactive	inactive	inactive	inactive	
CN(C)CCCNC(=O)c1ccc(-c2cc(O)c3ncccc3c2)cc1		3.59%	5.19%	5.15%	25.8%	15.1%	23.5%	8.59%	48.4%	19.6%	inactive				2960 nM (active)
CC[C@]1(O)C[C@H]2CN(CCC3=c4ccccc4=N[C]3[C@@](C(=O)OC)(c3cc4c(cc3OC)N(C)[C@H]3[C@@](O)(C(N)=O)[C@H](O)[C@]5(CC)C=CCN6CC[C@]43[C@@H]65)C2)C1					18.7%	14.1%	35%	17.4%	14.7%	14.9%	inactive				

From PubChem BioAssay (NCATS)
